# Source: PubChem BioAssay (NCATS)
# Inconclusive results are not listed. Where a call stands in place of a potency, no number is given. Unmarked numbers belong to inactive results. Calls of active or inactive are those of the source. Calls come from the whole dose curve; as a rule, active = well fitted curve in the direction sought with a large enough effect; inconclusive = small, poorly fitted or top-dose-only effect, or another doubt; inactive = no such curve, though single readings can be large; an effect the other way counts as inactive or inconclusive.
# Columns and labels:
# [1] = qHTS of pediatric cancer cell lines to identify multiple opportunities for drug repurposing: Primary screen for A673 cells (AID 1347092); note: nearly all actives have a fitted effect of over 45% in size; note: potency is the fitted concentration of half-maximal effect
# How it was run: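 Luminescence from CellTiter-Glo, taken after 15 min at room temperature, served as the proxy for metabolically active cells following 48 h treatment. Both potency and efficacy were taken from curves fitted to the titration data.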
# [2] = qHTS of pediatric cancer cell lines to identify multiple opportunities for drug repurposing: Primary screen for BT-37 cells (AID 1347094); note: series mostly up to about 57 µM
# How it was run: (§1)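 ATP-based luminescence (CellTiter-Glo) quantifies viability after a 48-hour exposure. Compounds are dosed across 8 or 11 final concentrations; DMSO and 2.3 µM bortezomib serve as controls.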
# [3] = qHTS of pediatric cancer cell lines to identify multiple opportunities for drug repurposing: Primary screen for NB-EBc1 cells (AID 1347095)
# How it was run: as §1
# [4] = qHTS of pediatric cancer cell lines to identify multiple opportunities for drug repurposing: Primary screen for U-2 OS cells (AID 1347096); note: nearly all actives have a fitted effect of over 50% in size
# How it was run: (§2)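 Viability after 48 h compound treatment at 37C, 500-1,000 cells/well, read as ATP luminescence with CellTiter-Glo. Primary screens used 11-point (MIPE, 0.78 nM-46 µM) or 8-point (NPC, 0.59 nM-46 µM) final concentrations; follow-up screens used 11-point dilutions.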
# [5] = qHTS of pediatric cancer cell lines to identify multiple opportunities for drug repurposing: Primary screen for SK-N-SH cells (AID 1347098); note: nearly all actives have a fitted effect of over 65% in size; note: potency is the fitted concentration of half-maximal effect
# How it was run: (§3)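 Cells (500-1,000/well) rested 5 h, then received compounds for 48 h; metabolically active cells were measured by CellTiter-Glo luminescence. Final concentrations spanned up to 46 µM (MIPE, 11-point) or 0.59 nM-46 µM (NPC, 8-point) in primary screens, 11-point in follow-ups.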
# [6] = qHTS of pediatric cancer cell lines to identify multiple opportunities for drug repurposing: Primary screen for NB1643 cells (AID 1347099); note: nearly all actives have a fitted effect of over 50% in size
# How it was run: as §1
# [7] = qHTS of pediatric cancer cell lines to identify multiple opportunities for drug repurposing: Primary screen for LAN-5 cells (AID 1347100); note: potency is the fitted concentration of half-maximal effect
# How it was run: as §2
# [8] = qHTS of pediatric cancer cell lines to identify multiple opportunities for drug repurposing: Primary screen for BT-12 cells (AID 1347101); note: nearly all actives have a fitted effect of over 25% in size; note: potency is the fitted concentration of half-maximal effect
# How it was run: as §3
# [9] = qHTS of pediatric cancer cell lines to identify multiple opportunities for drug repurposing: Primary screen for Rh18 cells (AID 1347102); note: nearly all actives have a fitted effect of over 65% in size
# How it was run: as §2
# [10] = qHTS of pediatric cancer cell lines to identify multiple opportunities for drug repurposing: Primary screen for RD cells (AID 1347104); note: nearly all actives have a fitted effect of over 55% in size; note: potency is the fitted concentration of half-maximal effect
# How it was run: as §1
# [11] = qHTS of pediatric cancer cell lines to identify multiple opportunities for drug repurposing: Primary screen for control Hh wild type fibroblast cells (AID 1347106);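 note: series mostly up to about 46 µM; a drop in luminescence marks cytotoxicity and a rise apparent proliferation; nearly all actives have a fitted effect of over 55% in size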
# How it was run: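 Cells (500-1,000/well) in growth media were settled 5 h at 37 degrees C, then given compounds for 48 h. Viability was read as CellTiter-Glo luminescence. Primary runs used MIPE at 11 points (0.78 nM-46 µM) and NPC at 8 points (0.59 nM-46 µM); follow-ups used 11 points.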
# [12] = qHTS of pediatric cancer cell lines to identify multiple opportunities for drug repurposing: Primary screen for Rh30 cells (AID 1347107); note: series mostly up to about 46 µM; nearly all actives have a fitted effect of over 75% in size
# How it was run: as §2
# [13] = qHTS of pediatric cancer cell lines to identify multiple opportunities for drug repurposing: Primary screen for Rh41 cells (AID 1347108);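 note: series mostly up to about 46 µM; luminescence drop marks cytotoxic hits; nearly all actives have a fitted effect of over 70% in size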
# How it was run: as §1
# [14] = qHTS of pediatric cancer cell lines to identify multiple opportunities for drug repurposing: Primary screen for Saos-2 cells (AID 1347097); note: nearly all actives have a fitted effect of over 40% in size; note: potency is the fitted concentration of half-maximal effect
# How it was run: as §1
# [15] = qHTS of pediatric cancer cell lines to identify multiple opportunities for drug repurposing: Primary screen for OHS-50 cells (AID 1347103); note: nearly all actives have a fitted effect of over 40% in size; note: potency is the fitted concentration of half-maximal effect
# How it was run: as §3
# [16] = qHTS of pediatric cancer cell lines to identify multiple opportunities for drug repurposing: Primary screen for MG 63 (6-TG R) cells (AID 1347105); note: nearly all actives have a fitted effect of over 50% in size; note: potency is the fitted concentration of half-maximal effect
# How it was run: as §1
# [17] = qHTS of pediatric cancer cell lines to identify multiple opportunities for drug repurposing: Primary screen for SK-N-MC cells (AID 1347093); note: potency is the fitted concentration of half-maximal effect
# How it was run: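 Metabolically active cells were quantified by ATP-dependent luminescence (CellTiter-Glo, 15 min at room temperature) following 48 h treatment. Cells had been plated at 500-1,000 per well and settled for 5 h beforehand.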
# [18] = qHTS of pediatric cancer cell lines to identify multiple opportunities for drug repurposing: Confirmatory screen for NB1643 cells (AID 1347109); note: nearly all actives have a fitted effect of over 45% in size
# How it was run: as §2
# [19] = qHTS of pediatric cancer cell lines to identify multiple opportunities for drug repurposing: Confirmatory screen for A673 cells (AID 1347110); note: potency is the fitted concentration of half-maximal effect; nearly all actives have a fitted effect of over 65% in size
# How it was run: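 qHTS titration format: primary MIPE 0.78 nM-46 µM (11 pts), NPC 0.59 nM-46 µM; confirmation 11 pts. 48 h, CTG luminescence.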
# [20] = qHTS of pediatric cancer cell lines to identify multiple opportunities for drug repurposing: Confirmatory screen for SK-N-MC cells (AID 1347111); conditions: SK-N-MC cell viability;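 note: potency is the fitted concentration of half-maximal effect; cells exposed to compound for 48 h before the readout; nearly all actives have a fitted effect of over 70% in size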
# How it was run: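 SK-N-MC cells at 500-1,000 cells/well in growth media were pre-incubated 5 h, then exposed to compounds at 11-point dilutions for 48 h at 37 degrees C, 5% CO2. Viability was read as CellTiter-Glo luminescence.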
Structure (SMILES),Potency [1],Potency [2],Potency [3],Potency [4],Potency [5],Potency [6],Potency [7],Potency [8],Potency [9],Potency [10],outcome [11],Potency [12],Potency [13],Potency [14],Potency [15],Potency [16],Potency [17],Potency [18],Potency [19],Potency [20]
CCOC(=O)C1=C(C)NC(C)=C(C(=O)OC)C1c1cccc([N+](=O)[O-])c1 (centres undefined),inactive,inactive,inactive,inactive,inactive,inactive,inactive,inactive,inactive,inactive,inactive,inactive,inactive,–,–,–,–,–,–,–
COc1cc(Cc2cnc(N)nc2N)cc(OC)c1OC,inactive,inactive,inactive,inactive,inactive,inactive,inactive,inactive,inactive,inactive,inactive,inactive,inactive,inactive,inactive,inactive,–,–,–,–
Cc1ccc(S(=O)(=O)NC(=O)NN2CCCCCC2)cc1,inactive,inactive,inactive,inactive,inactive,inactive,inactive,inactive,–,inactive,inactive,inactive,inactive,inactive,inactive,inactive,–,–,–,–
CCN(CC)CCOCCOC(=O)C1(c2ccccc2)CCCC1,inactive,–,inactive,inactive,inactive,inactive,inactive,inactive,inactive,–,inactive,inactive,inactive,inactive,–,inactive,inactive,–,–,–
N[C@@H](COP(=O)(O)O)C(=O)O,inactive,inactive,inactive,inactive,inactive,inactive,inactive,inactive,inactive,inactive,inactive,inactive,inactive,–,inactive,inactive,inactive,–,–,–
CO[C@@]1(NC(=O)CSCC#N)C(=O)N2C(C(=O)O)=C(CSc3nnnn3C)CS[C@@H]21,inactive,inactive,inactive,inactive,inactive,inactive,inactive,inactive,inactive,inactive,inactive,inactive,inactive,inactive,inactive,inactive,–,–,–,–
CN=C(NC#N)NCCSCc1nc[nH]c1C,inactive,inactive,inactive,inactive,inactive,inactive,inactive,inactive,–,inactive,inactive,inactive,inactive,–,inactive,inactive,–,–,–,–
CN(C(=O)CCCOc1ccc2[nH]c(=O)ccc2c1)C1CCCCC1,inactive,inactive,inactive,inactive,inactive,inactive,inactive,–,inactive,inactive,inactive,inactive,–,–,21.9 µM (active),inactive,inactive,–,–,–
Cc1nc2c([nH]1)c(=O)n(C)c(=O)n2Cc1ccco1,inactive,inactive,inactive,inactive,inactive,inactive,inactive,inactive,inactive,inactive,inactive,inactive,inactive,inactive,inactive,inactive,–,–,–,–
OCCN1CCN(CCCN2c3ccccc3C=Cc3ccccc32)CC1,inactive,inactive,inactive,inactive,–,inactive,inactive,inactive,inactive,–,inactive,inactive,inactive,inactive,–,inactive,inactive,–,–,–
O=C(O)CN(CCN(CC(=O)O)CC(=O)O)CCN(CC(=O)O)CC(=O)O,inactive,–,inactive,inactive,inactive,inactive,–,inactive,inactive,inactive,inactive,inactive,inactive,inactive,inactive,inactive,inactive,–,–,–
CN1CCN(C2=Nc3ccccc3Oc3ccc(Cl)cc32)CC1,inactive,–,inactive,inactive,inactive,inactive,inactive,–,inactive,inactive,inactive,inactive,inactive,–,–,inactive,inactive,–,–,–
NC(N)=NC(=O)Cc1c(Cl)cccc1Cl,inactive,inactive,–,inactive,inactive,inactive,inactive,–,–,inactive,inactive,inactive,inactive,inactive,–,inactive,inactive,–,–,–
C[C@]12CC[C@@H]3c4ccc(O)cc4C[C@@H](CCCCCCCCCS(=O)CCCC(F)(F)C(F)(F)F)[C@H]3[C@@H]1CC[C@@H]2O (some centres undefined),inactive,inactive,inactive,inactive,–,inactive,inactive,inactive,inactive,inactive,inactive,inactive,inactive,–,–,inactive,9.44 µM (active),inactive,11.7 µM (active),2.61 µM (active)
CCOC(=O)c1cnc2c(cnn2CC)c1NN=C(C)C,inactive,inactive,inactive,inactive,–,inactive,inactive,inactive,inactive,inactive,inactive,inactive,inactive,–,inactive,inactive,inactive,–,–,–
CCN(Cc1ccncc1)C(=O)C(CO)c1ccccc1 (centres undefined),inactive,inactive,inactive,inactive,inactive,inactive,inactive,inactive,inactive,inactive,inactive,inactive,inactive,inactive,inactive,inactive,–,–,–,–
CC(=O)Oc1cc(C(C)C)c(OCCN(C)C)cc1C,inactive,inactive,inactive,inactive,inactive,inactive,inactive,inactive,inactive,inactive,inactive,inactive,inactive,–,inactive,inactive,inactive,–,–,–

Structure (SMILES),Potency [1],Potency [2],Potency [3],Potency [4],Potency [5],Potency [6],Potency [7],Potency [8],Potency [9],Potency [10],outcome [11],Potency [12],Potency [13],Potency [14],Potency [15],Potency [16],Potency [17],Potency [18],Potency [19],Potency [20]
CC(C)NCC(O)c1cc(O)cc(O)c1 (centres undefined),inactive,inactive,inactive,inactive,inactive,–,inactive,inactive,inactive,inactive,inactive,inactive,inactive,inactive,inactive,inactive,–,–,–,–
Cc1cc(C)c(/C=C2\C(=O)Nc3ccccc32)[nH]1,inactive,inactive,inactive,inactive,inactive,inactive,inactive,inactive,inactive,inactive,inactive,inactive,inactive,–,15.5 µM (active),inactive,18.8 µM (active),–,–,–
NC1=NCC2c3ccccc3Cc3ccccc3N12 (centres undefined),inactive,inactive,inactive,inactive,inactive,inactive,inactive,–,–,inactive,inactive,inactive,inactive,inactive,inactive,inactive,–,–,–,–
CCOC(=O)C1=C(C)NC(C)=C(C(=O)OC)C1c1cccc(Cl)c1Cl (centres undefined),inactive,inactive,inactive,inactive,–,inactive,inactive,–,inactive,inactive,inactive,inactive,inactive,inactive,–,inactive,–,–,–,–
O=C1NCN(c2ccccc2)C12CCN(CCCC(c1ccc(F)cc1)c1ccc(F)cc1)CC2,–,–,–,–,13.7 µM (active),inactive,–,13.8 µM (active),–,26.6 µM (active),inactive,–,–,13.3 µM (active),15.5 µM (active),–,16.8 µM (active),–,–,–
NC(N)=N/N=C/c1c(Cl)cccc1Cl,–,inactive,inactive,inactive,–,inactive,inactive,–,–,–,inactive,inactive,inactive,inactive,–,inactive,inactive,–,–,–
C(=C\c1ccccc1)/CN1CCN(C(c2ccccc2)c2ccccc2)CC1,–,inactive,–,inactive,inactive,inactive,inactive,inactive,inactive,–,inactive,inactive,inactive,–,27.6 µM (active),–,–,–,–,–
CN(C)CCCN1c2ccccc2Sc2ccccc21,–,–,–,inactive,–,inactive,inactive,–,–,–,inactive,inactive,inactive,–,17.4 µM (active),inactive,inactive,–,–,–
OCCN1CCN(CC/C=C2/c3ccccc3Sc3ccc(C(F)(F)F)cc32)CC1,–,–,inactive,–,13.7 µM (active),–,23.7 µM (active),–,–,26.6 µM (active),inactive,inactive,inactive,–,24.6 µM (active),–,–,–,–,–
CNCCCN1c2ccccc2CCc2ccccc21,–,–,–,inactive,30.7 µM (active),inactive,inactive,–,–,–,inactive,inactive,inactive,inactive,15.5 µM (active),–,–,–,–,–
CCc1cccc(N(C)C(N)=Nc2cccc3ccccc23)c1,–,–,inactive,–,–,inactive,inactive,–,–,–,inactive,inactive,–,18.8 µM (active),15.5 µM (active),–,–,–,–,–
CCCCCCCC/C=C\CCCCCCCC(=O)NCc1ccc(O)c(OC)c1,2.66 µM (active),inactive,–,inactive,inactive,inactive,–,–,inactive,inactive,inactive,inactive,–,–,–,inactive,–,–,–,–
Cc1nc2ccccn2c(=O)c1CCN1CCC(C(=O)c2ccc(F)cc2)CC1,–,inactive,inactive,inactive,inactive,inactive,inactive,–,inactive,inactive,inactive,inactive,inactive,–,–,inactive,–,–,–,–
CC1=C(C)C(=O)C(CCCCC#CCCCC#CCO)=C(C)C1=O,–,inactive,inactive,inactive,inactive,–,–,–,inactive,inactive,inactive,inactive,inactive,–,21.9 µM (active),inactive,–,–,–,–
COCC(=O)O[C@]1(CCN(C)CCCc2nc3ccccc3[nH]2)CCc2cc(F)ccc2[C@@H]1C(C)C,–,–,–,–,19.4 µM (active),inactive,–,–,–,26.6 µM (active),inactive,–,–,26.6 µM (active),21.9 µM (active),21.1 µM (active),–,–,–,–
CCN(CC)CCCN(c1ccccc1)C1Cc2ccccc2C1,–,inactive,inactive,inactive,–,inactive,–,–,–,–,inactive,inactive,inactive,inactive,–,inactive,–,–,–,–
Fc1ccc(C(c2ccc(F)cc2)N2CCN(C/C=C/c3ccccc3)CC2)cc1,–,–,–,–,–,inactive,–,–,–,–,inactive,inactive,inactive,–,17.4 µM (active),inactive,–,–,–,–
